Positions count from the first letter of the chain named. Over roughly 24,000 sequences, “enrichment r” has its median near 0.99; the highest 2% begin near 3.7. This is one part of a sample in which the highest values are shown more often than they occur.
T1: UNK ZnF1-3 (human, UniProt Q9C0B0 31-174)
T1 sequence: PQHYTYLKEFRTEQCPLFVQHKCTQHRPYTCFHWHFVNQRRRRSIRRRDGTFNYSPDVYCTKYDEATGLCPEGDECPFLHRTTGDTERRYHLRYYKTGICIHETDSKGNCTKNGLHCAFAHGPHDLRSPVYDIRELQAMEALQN

B1: chr13:100200933:100200934:-_ENSMUSG00000052727_ENSMUST00000064762|mus_hu|FALSE|FALSE (ssRNA)
RNA: GGGAGUUCUACAGUCCGACGAUCAGAGGUGAGUGAGGCAUAUAAGGACAUAUCUCUGGGAGGAGCAACAUCGGAUAGAGUAUCUUCUUGGAGAGGAGAAGCGAUCUGAGAAGGGGUAUGAGCAGAAGAGGUGGACGGGGAGGCCAACAGAGGAUUGAGCAUCA
B2: chr14:21343058:21343059:-_ENSMUSG00000021816_ENSMUST00000161445|perfect_dup|FALSE|FALSE (ssRNA)
RNA: GGGAGUUCUACAGUCCGACGAUCUGUAGUUUGACUUUUUCUGUACAUUCUAUAGCCUGCAUCUUGAGCUUCAUGAGCUCUAAUAAUCGAUAACAAAUUAUUGUUUUGCAAAAAUUCACACACUGCUGGAUAGUUAUAAAAAUACAACAGAGGAUUGAGCAUCA
B3: chr2:216981417:216981418:+_ENSG00000079246_ENST00000392132|hu_hu|hu_hu_hu_mus_True|58_68 (ssRNA)
RNA: GGGAGUUCUACAGUCCGACGAUCCUGAUACUGGUCCUUGCCAGCAAGGGCAUUAUCAGUGCCAUCUGUACCAAACAGGACUAAAGCAAUCUCAUCUUUGCUCUCCGAAAAUACCUGUCGUUGGACAAACAUAGUCAUCACUUUCAACAGAGGAUUGAGCAUCA
B4: chr6:40197388:40197389:+_ENSMUSG00000057716_ENSMUST00000061740|mus_mus|mus_mus_mus_hu_False|68_108 (ssRNA)
RNA: GGGAGUUCUACAGUCCGACGAUCGAGUUGUCAGUUUGGAUUUAUUCCACCUCUGUUUGGGUGCUAGUAAGAUAGAUUGUUAUUUUGGGAUUCAUGGCCUUGAAUAUCAAGAGGGAAAGGAAGAGGAUGGAAAGAGUCAAGAGUCAACAGAGGAUUGAGCAUCA
B5: 33360611_33360731_3434_3pUTR_ENSMUSG00000024378_ENSMUST00000025236|mouse|control|control (ssRNA)
RNA: GGGAGUUCUACAGUCCGACGAUCCUAUGGACUGCUAUAAGCCCUUCCCCCAGCCCCAGGUACUUUUGCAAGAGCAGAGAACGCUCUUUCACUACCAUCACCUCCCAGCCUCUGCUGGGAUACUCUGAGUUACACGUAUGGCUUCAACAGAGGAUUGAGCAUCA
B6: chr7:7679991:7679992:-_ENSG00000106399_ENST00000396682|hu_hu|hu_hu_hu_mus_False|8_8 (ssRNA)
RNA: GGGAGUUCUACAGUCCGACGAUCUGGGAUGAAUCUUUUCCAGCUUCCCCACGAAGCACACGGGCCGGUCGAUAUACUGUGGUAACAUGCUGGCGUUGACGCGCGCUUUGGGGAGCUGCAUUAUGUCCACCAUGAUUCUGCCGCCAACAGAGGAUUGAGCAUCA
B7: 142153747_142154939_927_CDS_ENSG00000109445_ENST00000262990|human|control|control (ssRNA)
RNA: GGGAGUUCUACAGUCCGACGAUCAUAAGCAUCAUACCCAGAAGCUCCAUCUCCCUCUUCACCUCCAGUCUGCCUGCCAAAUUUCAGGGAGCGUGUUGACAUGCUAAGGUCCUUAGUCUCCUGAGUUUCAUGCCCACAUUUAGGCAACAGAGGAUUGAGCAUCA
B8: chr2:232320318:232320319:-_ENSG00000115053_ENST00000322723|hu_hu|hu_hu_hu_mus_True|28_78 (ssRNA)
RNA: GGGAGUUCUACAGUCCGACGAUCACUAUUAAAGUCUACAAAACCAAACCCUUUGGAGGACCCAGUUUCCCGAUCAGUGACUAUUCUUGCACGAACAGAGCCCUCAAAUGACUCCUUUAAGGUCUCUUCAGUGGUAUCCUCAGACAACAGAGGAUUGAGCAUCA
B9: chr13:100518589:100518590:+_ENSG00000125246_ENST00000339105|hu_hu|FALSE|FALSE (ssRNA)
RNA: GGGAGUUCUACAGUCCGACGAUCUUCUCGUGACUGUCUAAGCAGCCCAGCUCCAUCUCGAAAGUCAAUGUACACCAGAUCUAUGGCUUGGAGACCAAAGGCUUUCGCUAUGACAACAAUCUUUUGCCGGGCGUAGAGAAUAUCCAACAGAGGAUUGAGCAUCA
B10: chr17:60770872:60770873:+_ENSG00000011028_ENST00000303375|hu_hu|hu_hu_hu_mus_True|1_58 (ssRNA)
RNA: GGGAGUUCUACAGUCCGACGAUCUCUUUAAAAAAAAAAAAAAAAAGACAAACAAUAAUAGCACAUUUCGAGAAUCAUCAACUACAGUAGAGGGUCCGCUUUGAGUUUUUGUUCACAUCGUCCUGCACUGGGACACGACCAGGACAACAGAGGAUUGAGCAUCA
B11: chr17:60770872:60770873:+_ENSG00000011028_ENST00000303375|hu_hu|hu_hu_hu_mus_True|58_88 (ssRNA)
RNA: GGGAGUUCUACAGUCCGACGAUCUCUUUAAAAAAAAAAAAAAAAAGUUUAAAAACAAUAGCACAUUUCGAGAAUCAUCAACUACAGUAGAGGGUCCGCUUUGAGUUUUUGUUCACAUCGUCCUGCACUGGGACACGGGGACUGCAACAGAGGAUUGAGCAUCA
B12: chr17:60770872:60770873:+_ENSG00000011028_ENST00000303375|hu_hu|hu_hu_hu_mus_True|58_58 (ssRNA)
RNA: B11 RNA with U47A, U48C, U49A, A52C, C55U
B13: chr22:38882006:38882007:-_ENSG00000100201_ENST00000396821|hu_hu|FALSE|FALSE (ssRNA)
RNA: GGGAGUUCUACAGUCCGACGAUCAGGAGGAGGAGGGGGAGGAGGAGGAGGGUAUUGGUAGGCAGUCUGCCCCAUGUAACCUAUCAUAUUGGUAGCUCCCGGAGGCUGUGCAAACUGUUGUGACAUCAGUGGCUGUGGCUGCUGCAACAGAGGAUUGAGCAUCA
B14: chr10:28872372:28872373:+_ENSG00000095787_ENST00000354911|hu_mus|FALSE|FALSE (ssRNA)
RNA: GGGAGUUCUACAGUCCGACGAUCUGCAUCUGAAGUUUUGCUUGGAUUAUUGCUUGGAUUAGAAGAAUGUGAAUUUGAACUAUGAAGUGCACUGUGGUUGUGUGAGUUUUCUUGUGGAGAGUAACUGGUCCCACCGUCCCUUUCCAACAGAGGAUUGAGCAUCA
B15: chr19:8913615:8913616:-_ENSMUSG00000071658_ENSMUST00000096259|mus_hu|mus_mus_mus_hu_False|18_108 (ssRNA)
RNA: GGGAGUUCUACAGUCCGACGAUCAGGGGGGCACCAACUUCUGCCUGAAAUGGGUGCCCCACCCAGUAGGGAGUUGCAGCUGAAAGUAUCUGAUGCAGAAGCAGUGACUAUACGAAAGGUCACUAGAGGGGAGGGCCAGGCCAGCAACAGAGGAUUGAGCAUCA
B16: 49433355_49433581_8031_CDS_ENSG00000167548_ENST00000301067|human|control|control (ssRNA)
RNA: GGGAGUUCUACAGUCCGACGAUCGCGCUGGAUCUGCUGCCGAAUCAGCAGCUCUCGUAGUCGCUGGCGCUGCCGUUGCUUCUCCAGCUCUGUUUGGCUAAGGCCGGACAUGCCUGGGUCCUGGGUACCUGGGAGUUCAGCUGUCAACAGAGGAUUGAGCAUCA
B17: chr15:11317090:11317091:-_ENSMUSG00000022241_ENSMUST00000022849|mus_mus|FALSE|FALSE (ssRNA)
RNA: GGGAGUUCUACAGUCCGACGAUCUUCUGUGAGGAUGGCAAUCAUUCUUUCCACCGACCCCAGGAUGGCUCUGUGAACAAUCACUGGCCUUUUCUUAUCAUCGCCAUCGUGGCUGACGUAAGUAAGGUUAAACCUGAUGGGCAACAACAGAGGAUUGAGCAUCA
B18: chr7:66561770:66561771:+_ENSMUSG00000025326_ENSMUST00000107537|mus_mus|motif|central (ssRNA)
RNA: GGGAGUUCUACAGUCCGACGAUCUUAGCAUUACAGUAAAUAAGAGCUCUGUCUCAACUACUACAAGAAAGAAAAUAAUCCGGAGACAUCCUUUUCCCCUUCCAAUGAUUUGAAAGCUACCAUUAUCCCCUGCCAAUUAAAAUCCAACAGAGGAUUGAGCAUCA
B19: chr4:87735950:87735951:+_ENSG00000163629_ENST00000511467|hu_hu|motif|central (ssRNA)
RNA: GGGAGUUCUACAGUCCGACGAUCCUCACCAUGUCCUUGUAACAAUGUCUGCUAUCAUCAAAUGCUGCCUUUAAUCAUCCCGGAGAUCUGCAUUGUUUGGUUAGUGUUAAAAUUUUGUAAAUAAUUAUCAUAGGUUAAAGUAGCCAACAGAGGAUUGAGCAUCA
B20: 133533018_133533138_1595_3pUTR_ENSG00000113575_ENST00000481195|human|control|control (ssRNA)
RNA: GGGAGUUCUACAGUCCGACGAUCUAGAAGGGAGGCCUUGGUAAUUAUUUUUAAAAAUGUUCAUUAAGCUCCAAUGAUUGUUUGCUGCUAUCCUUAUCUACAGUCAUGCUGAGUAAAGCUAUAGCUAAAUGGAAGUUAAAUUGUCAACAGAGGAUUGAGCAUCA
B21: chr19:60011576:60011577:-_ENSMUSG00000040022_ENSMUST00000171986|mus_hu|FALSE|FALSE (ssRNA)
RNA: GGGAGUUCUACAGUCCGACGAUCUUUUGCUGUAAAUGGAUUGGUUGACUCAUAAUCAAAAUAGUCCUGGCGAUUUUCACUAAAUGCAUUAGGUGAUUUCAAGUCACAAGGGCUAUCAGAUCCCCCAUUGUUAAGUUUAUCAGACAACAGAGGAUUGAGCAUCA
B22: chr20:57609950:57609951:-_ENSG00000101166_ENST00000355937|hu_mus|FALSE|FALSE (ssRNA)
RNA: GGGAGUUCUACAGUCCGACGAUCGAUCUUUUGUUUAGAUCAAAAGUCACAGCCUUACCCCACCUCAUUAAAAAAAAAGAUCUACCUAAAAUAAUUGUGUCUUUUAAAUAACAAAUAAUAUGAUGCCAGCUUGAGAGUCCUGGACAACAGAGGAUUGAGCAUCA
B23: chr4:87735950:87735951:+_ENSG00000163629_ENST00000511467|hu_hu|FALSE|FALSE (ssRNA)
RNA: B19 RNA with G81U, G82A

What follows are binders tested against T1, UNK ZnF1-3 (assay: nsRBNS (natural sequence RNA bind-n-seq); RBNS binding buffer (assumed for nsRBNS): 25 mM Tris pH 7.5, 150 mM KCl, 3 mM MgCl2, 0.01% Triton X-100, 500 ug/ml BSA, 20 U/ml SUPERase-In, 4 C; UNK is unkempt and MSI1 is Musashi-1; names of the RNAs are library labels; protein concentration not given here; high values mean tight binding).
Work on B1 yielded a binding signal of 3.67 enrichment R. Binder B2 has a binding signal of 1.03 enrichment R. For B3, the binding signal was 0.678 enrichment R. B4 was tested, and the binding signal was 2.09 enrichment R. B5 gave a binding signal of 0.77 enrichment R. B6 showed a binding signal of 0.487 enrichment R. Work on B7 yielded a binding signal of 1.39 enrichment R. B8 showed a binding signal of 0.596 enrichment R. In the case of B9, the binding signal is reported as 0.61 enrichment R. Work on B10 yielded a binding signal of 3.08 enrichment R. B11 was tested, and the binding signal was 4.59 enrichment R. B12 gave a binding signal of 4.08 enrichment R. B13 gave a binding signal of 1.56 enrichment R. With B14 the binding signal was 1.04 enrichment R. Work on B15 yielded a binding signal of 0.986 enrichment R. With B16 the binding signal was 0.484 enrichment R. With B17 the binding signal was 1.43 enrichment R. Work on B18 yielded a binding signal of 1.63 enrichment R. Work on B19 yielded a binding signal of 5.3 enrichment R. B20 was tested, and the binding signal was 1.37 enrichment R. In the case of B21, the binding signal is reported as 0.505 enrichment R. For B22, the binding signal was 2.8 enrichment R. B23 was tested, and the binding signal was 3.93 enrichment R.

Reference: paper PMC12136788
